Bioassay records (PubChem BioAssay)
Sampled rows, rich in hits. Any-hit rate of the full collection: about 6.7%.
MCF10A rerep = induces DNA re-replication in MCF 10a normal breast cells | AID 624296 | hit rate 2.9% among 350,000 | Potency, µM (highest dose often 46.1 µM), hits mostly activators | MCF 10A DNA re-replication, Hoechst nuclear intensity, 48 h; further: nearly all actives have a fitted effect of over 50% in size
SW480 rereplic = inducers of DNA re-replication in SW480 colon cancer cells; SW480 DNA re-replication, Hoechst DNA content imaging, 48 h; AID 624297; Potency, µM (highest dose often 46.1 µM), usual class: activators; hit rate 1.8% among 340,000; further: nearly all actives have a fitted effect of over 55% in size
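Per well, 250 cells were exposed to pinned compound for 48 hr. Nuclear DNA was visualised with Hoechst (40 min, 37 C) and total object intensity recorded by fluorescence scanning.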
KB-V1 cytotox = KB-V1 MDR subline cytotoxicity. hit rate 3.4% among 400,000. Potency, µM (top dose mostly 46.1 µM), usual class: cytotoxic. KB-V1 MDR cells viability, CellTiter-Glo, 72 h; further: nearly all actives have a fitted effect of over 60% in size
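In this primary screen, KB-V1 cells overexpressing P-gp are incubated with library compounds (lowest to highest concentration) for 72 h at 37 degrees C before a luminescent ATP viability read.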
PINK1 expr mod = changes PINK1 expression; PINK1 immunofluorescence, high-content cytometry, 24 h; Potency, µM (highest dose often 76.6 µM), hits mostly activators; hit rate 0.2% among 410,000; AID 624263; active means well fitted activation curve with a large enough effect; inconclusive means small, poorly fitted or top-dose-only effect; cell line not stated here; further: nearly all actives have a fitted effect of over 65% in size
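Stable cell line treated 24 h with compounds at 5 concentrations (CCCP controls), then fixed and immunostained for PINK1 plus nuclear and cell stains; PINK1 immunofluorescence quantified by laser-scanning microplate cytometry.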
KB-3-1 tox = KB-3-1 parental cell cytotoxicity. KB-3-1 viability, CellTiter-Glo ATP luminescence, 72 h. Potency, µM (series often up to 46.1 µM), usual class: cytotoxic. hit rate 1.4% among 400,000. AID 1347075; further: nearly all actives have a fitted effect of over 60% in size
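KB-3-1 parental drug-naive adenocarcinoma cells in DMEM/10% FBS, incubated 72 h at 37 C with pin-transferred compounds across a concentration series. Viability by CellTiter-Glo luminescence; concentration-response curves fitted after normalization.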
Hits are given with their value; i = inactive; ? = inconclusive; nt = no result shown; ! = repeats disagree. Unless noted, the call rests on the fitted dose curve; in most records, active means well fitted curve in the direction sought with a large enough effect; inconclusive means small, poorly fitted or top-dose-only effect, or another doubt; inactive means no such curve, though single readings can be large; an effect the other way counts as inactive or inconclusive.

SMILES	MCF10A rerep	SW480 rereplic	KB-V1 cytotox	PINK1 expr mod	KB-3-1 tox
CCCCc1ccc(NC(=O)N2CCN(c3cc(C)nc4ccccc34)CC2)c(C)c1	i	20.6µM	?	i	?
C[C@@H](C(=O)NCCc1c[nH]c2ccccc12)[C@H]1C[C@]1(C)[C@H](NC(=O)OCc1ccccc1)c1ccccc1	i	14.6µM	i	i	16.4µM
O=c1c2cc(Br)ccc2[nH]c(=S)n1Cc1ccccc1	i	i	i	?	i
COC1CCN(C(=O)c2cc(COc3cc(C)ccc3C)on2)CC1	nt	nt	?	i	i
COc1cc(OC)c2c(-c3cccc(-c4sccc4C(C)=O)c3)cc(=O)oc2c1	0.65µM	6.5µM	2.6µM	i	2.9µM
COC(=O)[C@]12CCCCC=C1N(Cc1ccc3c(c1)OCO3)C(=O)[C@H](CC(=O)N1CCC(c3ccccc3)CC1)C2	nt	nt	i	nt	i
CC1(C(=O)NCc2ccc(C(F)(F)F)cc2)CCN1Cc1ccc(-c2ccccc2)o1 (stereo not drawn)	nt	nt	i	i	i
CC(C)(C)C(=O)Nc1ccc(Sc2ccc([N+](=O)[O-])cc2)cc1	?	i	20.6µM	?	i
COc1ccc(-c2csc(Nc3ccc(S(N)(=O)=O)cc3)n2)cc1	10µM	?	i	nt	?
COc1ccc2occ(C(=O)c3ccccc3)c2c1	i	i	i	i	?
Cn1cc(C(=O)N/N=C/c2ccc(Br)c([N+](=O)[O-])c2)c2ccccc21	i	?	i	i	16.4µM
COc1ccc(/C(C)=N/NS(=O)(=O)c2ccccc2)c(OC)c1	i	i	i	i	i
O=C(COC(=O)c1cc(S(=O)(=O)N2CCCCC2)ccc1N1CCOCC1)c1ccc(Cl)cc1	i	6.51µM	i	i	i
COc1cc(/C=C(/C#N)c2nc3ccccc3[nH]2)ccc1Oc1ncccc1[N+](=O)[O-]	?	i	i	7.94µM	i
Cc1cc(C)c(OCC(=O)Nc2cccc(NC(=O)c3ccco3)c2)c(Br)c1	i	i	20.6µM	i	i
Cc1ccccc1CN1[C@@H](Cc2ccccc2)COCCS1(=O)=O	?	i	i	i	i
COc1ccc(Cl)cc1NC(=O)NC(C)c1ccncc1 (stereo not drawn)	?	i	18µM	i	i
C=CCn1c(=N)c(C(=O)NCCCOC)cc2c(=O)n3cc(C)ccc3nc21	8.2µM	?	?	i	i
CC(C)(C)OC(=O)N1CCC(c2c(C(=O)Nc3ccc4c(c3)OCCO4)cnn2-c2ccc(F)cc2)CC1	nt	nt	?	i	?
O=C1C2C3C=CC(C3)C2C(=O)N1CCc1ccccc1 (stereo not drawn)	i	i	i	i	i
CCC(C)n1ncn(-c2ccc(N3CCN(c4ccc(O)cc4)CC3)cc2)c1=O (stereo not drawn)	?	i	i	i	1.5µM
COc1ccc(NC(=S)NNC(=O)c2ccccc2OC(F)F)cc1	?	0.58µM	i	i	i
O=C(O)Cc1sc(Nc2ccccc2)nc1-c1cccs1	23.1µM	?	i	i	i
C/C(=N\NC(=S)NC(C)C)c1ccc(Cl)s1	?	?	?	i	i
COc1cccc2sc(NC(=O)c3ccc(Br)s3)nc12	i	i	i	i	i
SMILES	MCF10A rerep	SW480 rereplic	KB-V1 cytotox	PINK1 expr mod	KB-3-1 tox
O=C(COC(=O)CNC(=O)C1CCCCC1)Nc1ccccc1	i	i	i	i	i
Clc1ccc(-c2nnc(Sc3nc4ccccc4o3)c3ccccc23)cc1	?	i	i	i	?
CCCCOn1c(C)c(C(=O)OCC)c2c3no[n+]([O-])c3ccc21	i	i	i	nt	i
COc1ccccc1CNC(=O)CCCCn1c(=O)c2ccccc2n(Cc2ccccc2F)c1=O	nt	nt	i	i	i
CCCOc1ccc(F)cc1-c1cc(C(=O)NCc2cccc(Cl)c2)[nH]n1	nt	nt	i	i	i
CC(C)Cn1c(SCc2nc3ccccc3c(=O)[nH]2)nc2ccccc2c1=O	11.2µM	?	i	i	i
CC(C)(C)c1ccc(C(=O)N2CCC3(CC2)CC3C(=O)NCCc2ccccn2)cc1 (stereo not drawn)	nt	nt	nt	i	nt
Cc1ccc(C)c2sc(NC(=O)c3ccc(S(=O)(=O)N4CCC(C)CC4)cc3)nc12	nt	nt	i	i	i
CCCCCn1c(=O)c(C(=O)c2ccccc2)nc2ccccc21	i	i	12µM	i	?
CCCCn1c(=O)[nH]c(=O)c2c1nc(-c1ccc(OCC)cc1)n2CC	i	i	i	i	i
O=C(NC(=S)Nc1cc(-c2nc3ccccc3[nH]2)ccc1Cl)c1ccc2c(c1)OCO2	3.3µM	5.8µM	7.3µM	i	18µM
O=C(Oc1ccccc1F)c1nc(SCc2ccccc2F)ncc1Cl	nt	nt	i	i	i
Cc1cc(N2CCOCC2)nc2ccc(NC(=O)CCC(=O)N3CCN(c4ccccc4)CC3)cc12	i	i	i	i	i
Cc1nc2nc(NC(=O)c3ccc(Cl)cc3)[nH]n2c(=O)c1Cc1ccccc1	nt	nt	nt	i	nt
Cc1ccc(-c2nnc(SCC(=O)N/N=C/c3c(C)nn(-c4ccccc4)c3C)n2-c2ccc(C)cc2)cc1	i	i	21µM	i	?
O=C(Cn1c(-c2ccccc2)c[n+]2ccsc12)c1ccc([N+](=O)[O-])cc1	i	i	i	?	21µM
Cc1nn(C)c(C)c1NC(=O)CSc1nnc(C)n1-c1ccccc1	i	i	i	i	i
O=C(CSc1nnc(-c2ccco2)n1Cc1ccccc1)c1ccc(F)cc1	i	i	9.2µM	i	i
COc1cc(/C=C/c2nc(C#N)c(N3CCCCC3)o2)cc(OC)c1OC	nt	nt	nt	i	nt
COc1ccc(Cl)cc1NC(=O)CN(C)S(=O)(=O)c1ccc2c(c1)CCCN2C(C)=O	nt	nt	i	i	?
O=C(c1cccc(Cl)c1)N1CCN(CCCc2ccccc2)CC1	i	i	i	i	i
Nc1nc2ccccc2cc1C(=O)NCCCCc1ccccc1	nt	nt	2.6µM	i	i
Cc1ccc(C)c(S(=O)(=O)c2cn(Cc3ccccc3)c3cc(N4CCCC4)c(F)cc3c2=O)c1	nt	nt	nt	i	nt
CCn1c(=O)cc(SCC(=O)Nc2ccc(C)cn2)c2ccccc21	10.3µM	?	?	i	i
COc1ccc(S(=O)(=O)Nc2ccc3oc4c(c3c2)C(=O)CC(C)(C)C4)cc1	nt	nt	18.4µM	i	?
COc1ccc(/C=C2\C(=O)NCC(=O)N2Cc2ccccc2)cc1	?	16µM	?	i	?
Cc1ccc(S(=O)(=O)Cc2ccc(C(=O)NCc3ccc4c(c3)OCO4)o2)cc1	i	i	9.2µM	i	i
CC1=C(C(=O)OCc2ccc3nsnc3c2)N2C(=O)[C@@H](NC(=O)OCc3ccc4nsnc4c3)[C@H]2SC1	nt	nt	i	nt	i
c1ccc(Cn2nnc3c(N4CCCCCC4)ncnc32)cc1	?	i	i	i	?
CCCn1c(N)c(C(=O)CSc2nc(C)nc3sc(C)c(C)c23)c(=O)[nH]c1=O	i	i	i	i	i
